According to PubChem BioAssay (NCATS):
A number with no mark means an inactive call. Inconclusive results are not listed. Calls of active or inactive are those of the source. Unless noted, calls follow the shape of the dose curve; as a rule, active = well fitted curve in the direction sought with a large enough effect; inconclusive = small, poorly fitted or top-dose-only effect, or another doubt; inactive = no such curve, though single readings can be large; an effect the other way counts as inactive or inconclusive.

Tested on: TAB165
Test: qHTS profiling for inhibitors of Plasmodium falciparum proliferation (AID 504749); also: nearly all actives have a fitted effect of over 60% in size; also: potency is read from the fitted curve at half-maximal effect;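 as to activity, negative = inhibition: 0% = DMSO vehicle and full inhibition = artemisinin control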
Settings: P. falciparum in erythrocytes, SYBR Green DNA, 72 h; series mostly up to 28.7 µM; activity, negative = inhibition: at the top concentration
In short: (§1)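 Each compound contacts P. falciparum-infected red blood cells for 72 h at 37 C; lysis buffer (Tris, EDTA, saponin, Triton X, SYBR Green I) is added and fluorescence measured next morning; values normalized to controls.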
For `CC(C)NC[C@H](O)COc1ccc(CC(N)=O)cc1`, the “activity, negative = inhibition” value was 10.1%. With `c1ccc(C2CN3CCSC3=N2)cc1` (stereo not given) the Potency was 5.01 µM (active). For `CC(O)C(O)[C@H]1CNc2nc(N)[nH]c(=O)c2N1` (stereo not given in full), the “activity, negative = inhibition” value was 5.3%. For `CCCCCCCCCCCCCCC[C@H](O)[C@H](N)CO`, the “activity, negative = inhibition” value was 2.5%. In the case of `CCCCCCCCCCCCCCCCCCOC[C@H](COP(=O)([O-])OCC[N+](C)(C)C)OC`, the “activity, negative = inhibition” value is reported as 11.2%.

Tested on: W2
Test: as above
Settings: P. falciparum in erythrocytes, SYBR Green DNA, 72 h; series mostly up to 28.7 µM; activity, negative = inhibition: at the top concentration
In short: as §1
In the case of `CC(C)NC[C@H](O)COc1ccc(CC(N)=O)cc1`, the “activity, negative = inhibition” value is reported as 15.1%. In the case of `c1ccc(C2CN3CCSC3=N2)cc1` (stereo not given), the Potency is reported as 1.51 µM (active). For `CC(O)C(O)[C@H]1CNc2nc(N)[nH]c(=O)c2N1` (stereo not given in full), the “activity, negative = inhibition” value was 3.45%. In the case of `CCCCCCCCCCCCCCC[C@H](O)[C@H](N)CO`, the “activity, negative = inhibition” value is reported as -13.8%. With `CCCCCCCCCCCCCCCCCCOC[C@H](COP(=O)([O-])OCC[N+](C)(C)C)OC` the “activity, negative = inhibition” value was 3.27%. For `CN1C2CCC1CC(OC(c1ccccc1)c1ccccc1)C2` (stereo not given), the Potency was 1.51 µM (active).

Tested on: not listed separately
Test: qHTS assay to identify inhibitors of the type 1 interferon - major histocompatibility complex class I in skeletal muscle: Counter screen cell viability and HiBit confirmation (AID 1347412); also: nearly all actives have a fitted effect of over 60% in size; also: potency is read from the fitted curve at half-maximal effect; as to activity change, negative = inhibition: % is scaled to controls: 0 for no effect and ±100 for the full control effect
Settings: iHSKM muscle cells + IFN-b, HiBiT or CellTiter-Glo, 24 h; HiBiT
In short: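 Duplicate plates, pinned identically: one read for HiBiT-tagged endogenous HLA-B luminescence, the other for ATP-content viability via CellTiter Glo. Cells were genome-engineered human myoblasts given 4 ng/ml IFN-b; compounds 12-pt, 1:3 from 46 uM final; 24 hr exposure.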
With `O=C1Cc2c([nH]c3ccc(Br)cc23)-c2ccccc2N1` the Potency was 15.7 µM (active). With `Brc1c(Br)c(Br)c2[nH]cnc2c1Br` the Potency was 14 µM (active). In the case of `O=c1[nH]c2cc(Cl)ccc2c(O)c1-c1ccc(Oc2ccccc2)cc1`, the Potency is reported as 5.57 µM (active). For `CC[n+]1c(/C=C/C=C2/N(C)c3ccccc3C2(C)C)sc2ccccc21`, the Potency was 7.01 µM (active). In the case of `C=C1C(=O)O[C@@H]2[C@H]3O[C@]3(C)CCC=C(C)CC[C@@H]12`, the Potency is reported as 8.83 µM (active).

Same assay, conditions: iHSKM muscle cells + IFN-b, HiBiT or CellTiter-Glo, 24 h; Viability; at 45.9 µM (top of the series)
With `O=C1Cc2c([nH]c3ccc(Br)cc23)-c2ccccc2N1` the activity change, negative = inhibition was -21.6%. In the case of `Brc1c(Br)c(Br)c2[nH]cnc2c1Br`, the activity change, negative = inhibition is reported as 3.14%. `O=c1[nH]c2cc(Cl)ccc2c(O)c1-c1ccc(Oc2ccccc2)cc1` gave an activity change, negative = inhibition of -0.671%. With `C=C1C(=O)O[C@@H]2[C@H]3O[C@]3(C)CCC=C(C)CC[C@@H]12` the activity change, negative = inhibition was 52.5%.

Target: Nuclear receptor subfamily 1 group I member 2 (Rattus norvegicus) (UniProt Q9R1A7)
Sequence (Q9R1A7 whole entry, looked up): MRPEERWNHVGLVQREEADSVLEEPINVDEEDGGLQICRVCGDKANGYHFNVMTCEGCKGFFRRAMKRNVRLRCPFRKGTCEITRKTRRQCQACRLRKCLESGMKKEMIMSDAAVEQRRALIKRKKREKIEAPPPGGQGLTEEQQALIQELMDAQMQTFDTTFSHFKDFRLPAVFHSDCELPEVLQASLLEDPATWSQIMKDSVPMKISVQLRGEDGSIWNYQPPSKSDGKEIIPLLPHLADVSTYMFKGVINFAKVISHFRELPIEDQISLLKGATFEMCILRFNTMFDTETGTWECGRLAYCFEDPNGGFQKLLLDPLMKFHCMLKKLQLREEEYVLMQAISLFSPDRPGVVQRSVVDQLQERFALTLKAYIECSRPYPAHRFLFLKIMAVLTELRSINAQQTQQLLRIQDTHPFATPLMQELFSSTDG
Test: qHTS assay for small molecule activators of the rat pregnane X receptor (rPXR) signaling pathway (AID 651751; call rule not given here; also: 0% is about no effect)
Settings: rPXR reporter cells, luciferase (One-Glo), 24 h
Work on `CCCc1c(-c2ccc(O)cc2)nn(-c2ccc(O)cc2)c1-c1ccc(O)cc1` yielded a max response of -3.52%. With `C/C(=C\c1ccc(C(=O)O)cc1)c1ccc2c(c1)C(C)(C)CCC2(C)C` the max response was 1.8%. `NC(=O)c1ccccc1` gave a max response of -1.26%. Work on `CCCc1c(OCCCOc2ccc(OCC(=O)O)cc2)ccc(C(C)=O)c1O` yielded a max response of -1.22%. With `CCCCCCCCCCCCCCSCC(=O)O` the max response was 5.54%. For `CC(=O)C(C)=O`, the max response was -4.56%.

Tested on: not listed separately
Test: qHTS assay for small molecule activators of the human pregnane X receptor (PXR) signaling pathway (AID 720659; call rule not given here; also: 0% is about no effect)
Settings: DPX-2 HepG2 CYP3A4-luciferase, 24 h; series mostly up to 92.3 µM; activation: at the top concentration
In the case of `CCCc1c(-c2ccc(O)cc2)nn(-c2ccc(O)cc2)c1-c1ccc(O)cc1`, the “activation” value is reported as 24.4%. In the case of `NC(=O)c1ccccc1`, the “activation” value is reported as -5.78%. With `CCCCCCCCCCCCCCSCC(=O)O` the “activation” value was 22.5%. For `CC(=O)C(C)=O`, the “activation” value was -7.51%.
